According to PubChem BioAssay AID1345085 (National Center for Advancing Translational Sciences (NCATS), 2018):
Inconclusive results are not listed. Unmarked numbers belong to inactive results. Active and inactive are the calls of the source. Calls come from the whole dose curve; as a rule, active = well fitted cell-killing curve with a large enough effect; inconclusive = small, poorly fitted or top-dose-only effect, or effect the other way; inactive = no such curve, though single readings can be large or run the other way.

tested on: CASKI; test: Confirmatory qHTS for gynecologic anti-cancer compounds from libraries of approved drugs and bioactive compounds; settings: gynecologic cancer cell panel viability, ATPlite luminescence, 48 h; series mostly up to 57.6 µM; note: nearly all actives have a fitted effect of over 55% in size
Source text: National Center for Advancing Translational Sciences [NCATS] Assay Overview: Chemotherapeutic drug responses vary from cancer to cancer and from patient to patient. These variations could be caused by a number of factors including patient genomic background, tumor mutations, tumor heterogeneity, and aspects of drug treatment. Chemotherapeutic drug resistance is also a common issue and can lead to ineffective treatment and patient death. Here we have profiled the cell killing effects of thousands of compounds to characterize the responses in three gynecological cancers, identify cancer-selective compounds, and understand the diversity of responses to these compounds from pan-cancer suppressors to single cell line selective compounds. In this assay, we screened a 7,914 compound drug library that included approved drug and bioactive compounds in six ovarian, three cervical, and two placental cancer cell lines using the ATPlite assay for cell viability. ATPlite is a luminescence based assay reliant on the conversion of a luciferase substrate to light in the presence of ATP. As a cytotoxic compound will suppress growth and decrease the number of cells, the concentration of ATP will decrease, and less light signal will be detected in the well. Hits were selected from the primary screen for follow-up confirmation. For the confirmation screens, the ovarian cancer cell lines included CAOV-3, SK-OV-3, SW 626, ES-2, PA-1, and TOV-21G. The cervical cancer cell lines included HeLa, Ca Ski, and C-33 A. The placental cancer cell lines included JEG-3 and JAR. HEK 293T cells were used as the control cell line to determine the selectivity index. The ATPlite assay was used to determine the IC50 values.
Assay Protocol Summary: 1,000 cells in 4 uL of media were dispensed into white, solid bottom 1536-well plates using a Multidrop Combi (Thermo Scientific). The Assay plates were incubated for 16 hours at 37 C with 5% CO2 in assay plates, followed by the addition of 23 nL of DMSO or drug dissolved in DMSO. . Each compound was assayed in 11 concentrations (1:3 dilution) from 57.5 uM to 0.977 nM, using the automated Wako 1536 Pin Tool workstation and incubated at 37 C with 5% CO2 48 hours. 4 uL of ATPlite, the ATP monitoring reagent, was then added to the each well of the assay plates using the Multidrop Combi reagent dispenser followed by incubation for 15 minutes at room temperature. The resulting luminescence was measured using the ViewLux plate reader.
% is set by controls: 0 for no effect and ±100 for the full control effect; potency is the fitted concentration of half-maximal effect.

| SMILES | Potency | activity change, negative = viability loss |
| --- | --- | --- |
| C[C@]12CCC(=O)C=C1[C@@H]1C[C@@H]1[C@H]1[C@@H]3[C@@H]4C[C@@H]4[C@@]4(CCC(=O)O4)[C@@]3(C)CC[C@@H]12 | inactive |  |
| Cc1ccccc1C(OCCN(C)C)c1ccccc1 (stereo not given) | inactive |  |
| NC(=O)c1cccc2cn(-c3ccc([C@@H]4CCCNC4)cc3)nc12 | inactive |  |
| O=C(CCCCCCNC(=O)c1cnc(N(c2ccccc2)c2ccccc2)nc1)NO | 21.7 µM (active) |  |
| CCCc1nn(C)c2c(=O)[nH]c(-c3cc(S(=O)(=O)N4CCN(C)CC4)ccc3OCC)nc12 | inactive |  |
| CN1CCN(CCOc2cc(OC3CCOCC3)c3c(Nc4c(Cl)ccc5c4OCO5)ncnc3c2)CC1 | 19.3 µM (active) |  |
| O=c1[nH]c(=O)n([C@H]2C[C@H](O)[C@@H](CO)O2)cc1C(F)(F)F | 9.68 µM (active) |  |
| C=CC(=O)Nc1cccc(Oc2nc(Nc3ccc(N4CCN(C)CC4)cc3)ncc2Cl)c1 | 10.9 µM (active) |  |
| COc1c(C)c2c(c(O)c1C/C=C(\C)CCC(=O)O)C(=O)OC2 | inactive |  |
| CN(C)CCC(CSc1ccccc1)Nc1ccc(S(=O)(=O)NC(=O)c2ccc(N3CCN(Cc4ccccc4-c4ccc(Cl)cc4)CC3)cc2)cc1[N+](=O)[O-] (stereo not given) | 3.85 µM (active) |  |
| Cc1nc(Nc2ncc(C(=O)Nc3c(C)cccc3Cl)s2)cc(N2CCN(CCO)CC2)n1 | 0.109 µM (active) |  |
| Cn1cnc([N+](=O)[O-])c1Sc1ncnc2nc[nH]c12 | 6.85 µM (active) |  |
| Cc1cc(Nc2nc(N[C@@H](C)c3ccc(F)cc3)c(C#N)cc2F)n[nH]1 | 13.7 µM (active) |  |
| COc1cccc2c1C(=O)c1c(O)c3c(c(O)c1C2=O)C[C@@](O)(C(=O)CO)C[C@@H]3O[C@H]1C[C@H](N)[C@H](O)[C@H](C)O1 | 8.63 µM (active) |  |
| CN1CCN(c2ccc(OC(F)(F)F)c(Nc3ncc4c(n3)-c3c(c(C(N)=O)nn3CCO)CC4)c2)CC1 | inactive |  |
| CNc1nc(Nc2ccc(C(=O)N3CCOCC3)cc2OC)ncc1Cl | inactive |  |
| CCc1c2c(nc3ccc(OC(=O)N4CCC(N5CCCCC5)CC4)cc13)-c1cc3c(c(=O)n1C2)COC(=O)[C@]3(O)CC | 19.3 µM (active) |  |
| CCOc1cc2ncc(C#N)c(Nc3ccc(F)c(Cl)c3)c2cc1NC(=O)/C=C/CN(C)C | 8.63 µM (active) |  |
| Cc1[nH]c2ccccc2c1CCNCc1ccc(/C=C/C(=O)NO)cc1 | 0.611 µM (active) |  |
| COc1ccc2cc3[n+](cc2c1OC)CCc1cc2c(cc1-3)OCO2 | 10.9 µM (active) |  |

| SMILES | Potency | activity change, negative = viability loss |
| --- | --- | --- |
| Cc1ccc(NC(=O)c2ccc(CN3CCN(C)CC3)cc2)cc1Nc1nccc(-c2cccnc2)n1 | inactive |  |
| C[C@]12CCC(=O)C=C1CC[C@@H]1[C@@H]2[C@@H](O)C[C@@]2(C)[C@H]1CC[C@]2(O)C(=O)CO | inactive |  |
| CN(C)C1CCN(C(=O)c2ccc(NC(=O)Nc3nc(N4CCOCC4)nc(N4CCOCC4)n3)cc2)CC1 | 0.273 µM (active) |  |
| Cc1ccc(C(N)=O)cc1Nc1nccc(-c2cn(C(C)C)c3cnccc23)n1 | 17.2 µM (active) |  |
| O=C1c2c(O)ccc(O)c2C(=O)c2c(NCCNCCO)ccc(NCCNCCO)c21 | 7.69 µM (active) |  |
| CCCCN(CCCC)C(=O)CN1C[C@H](c2ccc3c(c2)OCO3)[C@@H](C(=O)O)[C@@H]1c1ccc(OC)cc1 | inactive |  |
| CC[C@@]1(O)C(=O)OCc2c1cc1n(c2=O)Cc2cc3cc(O)ccc3nc2-1 | 0.243 µM (active) |  |
| CNCc1ccc(-c2[nH]c3cc(F)cc4c3c2CCNC4=O)cc1 | inactive |  |
| Cc1cnc(Nc2ccc(OCCN3CCCC3)cc2)nc1Nc1cccc(S(=O)(=O)NC(C)(C)C)c1 | 19.3 µM (active) |  |
| COc1cc(Nc2c(C#N)cnc3cc(OCCCN4CCN(C)CC4)c(OC)cc23)c(Cl)cc1Cl | 24.3 µM (active) |  |
| O=C(NOCC1CC1)c1ccc(F)c(F)c1Nc1ccc(I)cc1Cl | 21.7 µM (active) |  |
| FC(F)(F)c1ccc(/C=C/c2nc(COc3ccc(CCCCn4ccnn4)cc3)co2)cc1 | 0.137 µM (active) |  |
| O=C(CCCCCCC(=O)Nc1ccccc1)NO | 12.2 µM (active) |  |
| CCC(=O)N1CCN(c2ccc(-n3c(=O)ccc4cnc5ccc(-c6cnc7ccccc7c6)cc5c43)cc2C(F)(F)F)CC1 |  | -25.9% [at 10.7 µM] |
| CCC1=CC2CN(C1)Cc1c([nH]c3ccccc13)[C@@](C(=O)OC)(c1cc3c(cc1OC)N(C)[C@H]1[C@@](O)(C(=O)OC)[C@H](OC(C)=O)[C@]4(CC)C=CCN5CC[C@]31[C@@H]54)C2 (stereo not given in full) | inactive |  |
| COc1cc2c(Oc3ccc(-c4cnc(Nc5ccc(F)cc5)n(C)c4=O)cc3F)ccnc2cc1OCCCN1CCOCC1 | inactive |  |
| CCC1C(=O)N(C)c2cnc(Nc3ccc(C(=O)NC4CCN(C)CC4)cc3OC)nc2N1C1CCCC1 (stereo not given) | 6.85 µM (active) |  |
| CN(C)C/C=C/C(=O)Nc1cc2c(Nc3ccc(F)c(Cl)c3)ncnc2cc1OC1CCOC1 (stereo not given) | 21.7 µM (active) |  |
| CCN1CCN(Cc2ccc(-c3cc4c(NC(C)c5ccccc5)ncnc4[nH]3)cc2)CC1 (stereo not given) | 19.3 µM (active) |  |
| COc1cc2nccc(Oc3ccc(NC(=O)Nc4cc(C)on4)c(Cl)c3)c2cc1OC | 27.3 µM (active) |  |
